Data: PubChem BioAssay (EPA / NIEHS)
Activity calls are given as the source filed them. Rule for the calls: active = hit-call score of the fitted dose curve at least 0.9, where 1 is the maximum; inactive = score below 0.9.

read-out: Plasminogen activator inhibitor-1 (PAI1), SERPINE1 (gene 5054); experiment: BSK_hDFCGF_PAI1: BioMAP Diversity Plus: hDFCGF Assay for Plasminogen activator inhibitor-1 (PAI1) Biomarker Activity (AID 2283066); conditions: primary human foreskin fibroblasts; actives raise or lower the signal
Experimental: BSK_hDFCGF is a cell-based, multiplexed-readout assay that uses foreskin fibroblast, a human skin primary cell, with measurements taken at 24 hours after chemical dosing in a 96-well plate.BSK_hDFCGF_PAI1 is an assay component measured in the BSK_hDFCGF assay. It measures PAI-1 antibody related to regulation of gene expression using ELISA technology.Data from the assay component BSK_hDFCGF_PAI1 was analyzed into 1 assay endpoint. This assay endpoint, BSK_hDFCGF_PAI1, was analyzed with bidirectional fitting relative to DMSO as the negative control and baseline of activity. Using a type of binding reporter, gain or loss-of-signal activity can be used to understand changes in the signaling as they relate to the gene SERPINE1. Furthermore, this assay endpoint can be referred to as a primary readout, because this assay has produced multiple assay endpoints where this one serves a signaling function. To generalize the intended target to other relatable targets, this assay endpoint is annotated to the cytokine intended target family, where the subfamily is plasmogen activator inhibitor.
The levels of cell surface (or secreted, indicated by the prefix "s") biomarker endpoints were measured by ELISA. Overt cytotoxicity to cells in confluent adherent cultures (all systems other than the BT system) was assessed by measuring total protein levels using sulforhodamine B (SRB) staining in parallel cultures at the time of biomarker measurements, indicated as SRB endpoints. For proliferation assays for adherent cell types, individual cell types are cultured at sub-confluence and relative cell numbers quantified by SRB staining at time points optimized for each system (48 h: 3C and CASM3C systems; 72 h: BT and HDF3CGF systems; 96 h: SAg system). SRB was performed by staining cells with 0.1% SRB after fixation with 10% TCA and reading wells at 560 nm.Viability and proliferation of PBMC (T cells) was quantified by Alamar Blue reduction for the SAg and BT systems. For PBMC viability (referred to as PBMC Cytotoxicity within the assay endpoint names), cells were plated (75,000/well in a 96-well plate) and then chemical samples added for 1 h before addition of activators, SEB and TSST-1 (20 ng/mL final concentration each). Cells were incubated for 90 h. Then, Alamar Blue (20 uL/well) (Invitrogen, Cat DAL1100) was added for 6 h, and the plates were read with a fluorescence microplate reader at 546/580 nm (excitation/emission). For PBMC proliferation, cells were plated and activated as above but incubated for only 16 h prior to addition of Alamar Blue. Plates were read after 6 h.

Structure (SMILES)	outcome	AC50
CC(=O)OCC(COC(C)=O)OC(C)=O	inactive	–
Oc1ccccc1O	inactive	–
CC(=O)O[C@]1(C(C)=O)CC[C@H]2[C@@H]3C=C(Cl)C4=CC(=O)[C@@H]5C[C@@H]5[C@]4(C)[C@H]3CC[C@@]21C	–	1.74 µM (active)
CC(=O)O	inactive	–
NC(=Nc1ccccc1)Nc1ccccc1	inactive	–
CC(C)(C)c1ccccc1	inactive	–
S=c1[nH]c2ccccc2s1	inactive	–
Cc1occc(=O)c1O	inactive	–
COc1ccc(C(=O)Nc2nc3ccccc3c(NCc3ccccc3)c2C#N)cc1	inactive	–
CC(C)COC(=O)CCCCC(=O)OCC(C)C	inactive	–
CCN(CC)CCOc1ccc(C(=C(Cl)c2ccccc2)c2ccccc2)cc1	–	9.48 µM (active)
OCC(O)CO	inactive	–
CN(C)C(=O)NC1(c2ccccc2)CCN(CC[C@@]2(c3ccc(F)c(F)c3)CN(C(=O)c3ccccc3)CCO2)CC1	inactive	–
O=[Si]=O	inactive	–
Nc1nc(Cl)nc2c1ncn2[C@H]1C[C@H](O)[C@@H](CO)O1	–	10.2 µM (active)
O=C1NC(=O)C(c2ccccc2)(c2ccccc2)N1	inactive	–
CC1=C(C)S(=O)(=O)CCS1(=O)=O	inactive	–
CCCCCCCC(=O)OC	inactive	–
COC(=O)CCCC(=O)OC	inactive	–
C/C=C/c1ccc(OC)cc1	inactive	–

Structure (SMILES)	outcome	AC50
O=C1O[C@H]([C@H](O)CO)C(O)=C1O	inactive	–
CN(C)CCCN(C)CCCN(C)C	inactive	–
C=CCc1ccc(OC)c(OC)c1	inactive	–
CCCCOC(=O)CCCCC(=O)OCCCC	inactive	–
CN(C)C(=O)NC1(c2ccccc2)CCN(CCC[C@]2(c3ccc(Cl)c(Cl)c3)CCCN(C(=O)c3ccccc3)C2)CC1	inactive	–
CN(C)CCCN1c2ccccc2Sc2ccc(Cl)cc21	–	31.9 µM (active)
O=C1c2c(O)cccc2Cc2cccc(O)c21	inactive	–
CC(C)(O)c1ccc(CNC(=O)c2cccnc2Oc2ccc(F)cc2)cc1	–	0.457 µM (active)
Cc1ccc(-c2cc(C(F)(F)F)nn2-c2ccc(S(N)(=O)=O)cc2)cc1	inactive	–
C/C=C/C=C/C(=O)O	inactive	–
Cc1cc(Cc2ccc(N)c(C)c2)ccc1N	inactive	–
CC(COCC(C)OC(=O)c1ccccc1)OC(=O)c1ccccc1 (stereo not given)	inactive	–
CCCCC(CC)COC(=O)CCCCCCCC(=O)OCC(CC)CCCC (stereo not given)	inactive	–
C=CCCCCCCCCCCCC	inactive	–
c1ccc2occc2c1	inactive	–
Cc1c(C)c2c(c(C)c1O)CCC(C)(COc1ccc(CC3SC(=O)NC3=O)cc1)O2 (stereo not given)	–	8.87 µM (active)
Cc1cc(SC2=C(O)C[C@@](CCc3ccc(N)cc3)(C(C)C)OC2=O)c(C(C)(C)C)cc1CO	inactive	–
CC(=O)[C@@]1(O)CC[C@H]2[C@@H]3CCC4=CC(=O)CC[C@]4(C)[C@H]3CC[C@@]21C	inactive	–
O=C(O)c1cccnc1	inactive	–
COc1ccc(OC(F)(F)F)cc1CN[C@H]1CCCN[C@H]1c1ccccc1	inactive	–
